ERp5 block = inhibitors of ERp5-driven insulin aggregation, primary screen, biochemical, turbidity, absorbance 650 nm, single point | Protein disulfide-isomerase A6 (Homo sapiens), Q15084 | 90 min | 0.05% of 350,000 active | inhibition, % at 9.99 µM;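 active = mean replicate inhibition above about 25%, with every replicate also reaching it, limit read from the data, passing the limit was not always enough; inconclusive = only one of those two criteria met; inactive = neither criterion met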
PGC1a acetyl inh = inhibitors of PGC1a acetylation signal, primary screen, cell-based, U2OS, AlphaScreen, inhibitor mode; AID 651687, 2012; inhibition, % at 15.6 µM; 0.17% of 350,000 active; AlphaScreen anti-acetyl-lysine; with virally co-expressed GCN5 acetyltransferase;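 active = every replicate shows inhibition of at least 40%; inconclusive = mean inhibition at least 40% but some replicate below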;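 also: 0% = neutral control wells and 100% = positive control wells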
CaV13 ICDI inh = Primary screen for inhibitors of IQ motif and Ca2+-dependent inactivation inhibitor domain binding in CACNA1D, Förster resonance energy transfer in living cells, …; HEK cells, CFP/YFP FRET ICDI-IQ, plate reader, 10 min; percent FRET-ratio fall versus neutral wells; inhibition, % at 12.3 µM; 0.098% of 340,000 active;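 active = mean replicate inhibition of at least 30% and at least 1% of replicates passing that level; inconclusive = only one of the two criteria is met; inactive = neither criterion is met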;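 also: 0% = median of the neutral control wells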
PglD DTNB = C. jejuni PglD acetyltransferase inhibitors, primary screen, biochemical, DTNB colorimetric, single point; UDP-N-acetylbacillosamine N-acetyltransferase PglD (Campylobacter jejuni); purified PglD enzyme, DTNB colorimetric CoA detection; inhibition, % at 12.5 µM; 0.098% of 360,000 active; AID 602405, 2012; in the data active = inhibition above about 16%, passing the limit was not always enough; inconclusive = no clear call, values can overlap the other calls
PDI turbidity = inhibitors of human PDI, primary screen, biochemical, turbidity, single point, plate reader | Protein disulfide-isomerase (Homo sapiens), P07237 | PDI insulin aggregation turbidity, A650, 90 min | inhibition, % at 10 µM | 0.052% of 350,000 active;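 active = mean inhibition across replicates of 30% or more, whatever share of single replicates reach that level; inconclusive = mean inhibition below 30% while every single replicate reaches 30%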
ERAP1 inh = human ERAP1 aminopeptidase inhibitors, primary screen, biochemical, single point, plate reader; recombinant ERAP1, Leu-AMC fluorescence, 60 min; inhibition, % at 10.7 µM; Endoplasmic reticulum aminopeptidase 1 (Homo sapiens), Q9NZ08; AID 652197, 2013; 0.15% of 340,000 active;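 active = mean replicate inhibition of at least 30%, or all replicates individually reaching that 30% level; inactive = mean below 30% and not every replicate reaching it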;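 also: 0% = neutral control wells and 100% = L-leucinethiol positive control wells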
Target sequence (Q9NZ08 whole entry, looked up): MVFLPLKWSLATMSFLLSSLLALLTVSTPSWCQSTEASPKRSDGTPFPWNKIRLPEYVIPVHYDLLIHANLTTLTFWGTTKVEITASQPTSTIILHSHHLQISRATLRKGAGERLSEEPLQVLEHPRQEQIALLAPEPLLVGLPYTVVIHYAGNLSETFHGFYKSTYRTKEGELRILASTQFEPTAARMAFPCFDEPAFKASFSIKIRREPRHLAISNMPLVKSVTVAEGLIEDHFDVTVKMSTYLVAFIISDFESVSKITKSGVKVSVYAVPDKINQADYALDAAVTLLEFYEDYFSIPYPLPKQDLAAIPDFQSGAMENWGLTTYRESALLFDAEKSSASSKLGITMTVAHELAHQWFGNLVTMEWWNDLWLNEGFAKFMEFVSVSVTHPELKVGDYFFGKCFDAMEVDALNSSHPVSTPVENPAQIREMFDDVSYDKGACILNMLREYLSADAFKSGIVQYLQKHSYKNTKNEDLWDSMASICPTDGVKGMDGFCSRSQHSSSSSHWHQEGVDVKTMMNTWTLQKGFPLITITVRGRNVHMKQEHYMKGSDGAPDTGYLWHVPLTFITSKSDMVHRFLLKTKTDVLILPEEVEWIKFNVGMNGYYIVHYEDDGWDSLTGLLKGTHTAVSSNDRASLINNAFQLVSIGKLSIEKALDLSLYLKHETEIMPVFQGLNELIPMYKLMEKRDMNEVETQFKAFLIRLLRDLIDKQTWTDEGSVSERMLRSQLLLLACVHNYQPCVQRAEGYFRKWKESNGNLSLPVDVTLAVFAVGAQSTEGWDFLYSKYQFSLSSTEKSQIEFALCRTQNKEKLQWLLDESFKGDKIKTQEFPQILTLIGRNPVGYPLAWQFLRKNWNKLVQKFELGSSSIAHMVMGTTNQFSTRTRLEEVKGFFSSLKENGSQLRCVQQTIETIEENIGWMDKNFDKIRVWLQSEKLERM
Starred values were filed as active, the others as inactive; ? = inconclusive; / = no result given; + = active, no number; ! = not confirmed by another sample. Compounds with a hit are over-represented: about 0.46% of the library has one in this group of screens.

SMILES	ERp5 block	PGC1a acetyl inh	CaV13 ICDI inh	PglD DTNB	PDI turbidity	ERAP1 inh
CCCCn1c(N)c(N(CCOC)C(=O)c2cc(-c3ccc(OC)c(OC)c3)nc3ccccc23)c(=O)[nH]c1=O	5.0	/	-4.8	6.7	2.5	36.6*
Cc1cccc(N2C(=O)C(Cl)=C(N3CCOCC3)C2=O)c1	1.2	81.3*	5.2	5.5	-0.8	-1.8
CC(C)NC(=O)Nc1ccc2c(c1)C(=O)N([C@@H](C)CO)C[C@H](C)[C@@H](CN(C)S(=O)(=O)c1ccccc1)OCCCC[C@H](C)O2	-5.3	10.1	/	0.6	/	-2.0
CCN1[C@@H]2Cn3c(ccc(-c4ccccc4F)c3=O)[C@H]1[C@@H](C(=O)NCc1ccccc1)[C@@H]2CO	-0.8	/	/	2.0	/	1.2
CCSc1ccccc1C(=O)NCCCn1ccnc1	/	94.6*	-4.5	2.6	6.9	/
Cc1cc(-c2nc3cccnc3s2)ccc1NS(=O)(=O)c1cccs1	3.9	/	+	-0.8	/	-55.7
CCOc1ccccc1OCCCC(=O)Nc1ccc(S(=O)(=O)Nc2cc(C)nc(C)n2)cc1	-2.7	-3.7	-5.8	0.4	-11.4	30.2*
C[C@@H]1CN([C@H](C)CO)C(=O)c2cc(NC(=O)Nc3ccc(C(F)(F)F)cc3)ccc2O[C@@H]1CN(C)S(=O)(=O)c1ccc(F)cc1	29.5*	6.7	/	-5.1	/	-3.3
Cc1c2c(n3c(nc4ccccc43)c1C#N)N(CCN(C)C)CC2	-0.3	/	17.6	/	-1.4	31.2*
O=C(NC(Cc1ccc(O)cc1)C(=O)N=Nc1c(O)[nH]c2ccccc12)c1ccccc1 (stereo not given)	2.6	-4.0	-8.3	/	44.9*	-3.5
CC(C)NC(=O)Nc1ccc2c(c1)C(=O)N([C@@H](C)CO)C[C@@H](C)[C@@H](CN(C)S(=O)(=O)c1cn(C)cn1)O2	0.6	-9.9	/	0.3	/	-1.7
CC1(C)CC[C@]2(C(=O)O)CC[C@]3(C)C(=CC[C@@H]4[C@@]5(C)CC[C@H](O[C@@H]6O[C@H](C(=O)O)[C@@H](O)[C@H](O[C@@H]7OC[C@H](O)[C@H](O)[C@H]7O)[C@H]6O)C(C)(C)[C@@H]5CC[C@]43C)[C@@H]2C1	-0.8	25.1	0.0	2.9	87.8*	/
COc1cc(C(=O)NCCCNc2nc3cc(C)cc(C)c3cc2C#N)cc(OC)c1OC	/	3.7	-4.9	-10.2	-4.3	/
Cc1cc(=O)[nH]c(NN=Cc2cc(Br)ccc2O)n1	3.9	49.7*	-7.4	3.3	14.3	-0.8
CN1C(=O)c2cc(NC(=O)c3cccc(F)c3)ccc2OC[C@@H]2O[C@@H](CC(=O)NC3CCC3)CC[C@@H]21	/	-11.3	/	0.1	/	/
CCCNC(=O)N(C)C[C@H]1Oc2cc(C3=CCCC3)ccc2S(=O)(=O)N([C@H](C)CO)C[C@@H]1C	-12.2	-3.9	/	0.1	/	/
CCN(c1ccccc1)S(=O)(=O)c1ccc(OC)c(NC(=O)c2cc(Cl)ccn2)c1	-12.5	/	-5.9	/	-6.1	-0.3
CCOC(=O)C1=C(C)NC(C)=C(C(=O)OCC)C1C	?	/	-2.4	/	0.0	33.7*
C[C@@H]1CN([C@@H](C)CO)C(=O)Cc2cc(NS(=O)(=O)c3cccs3)ccc2O[C@H]1CN(C)Cc1ccc(C(F)(F)F)cc1	-2.0	16.0	/	-3.1	/	-1.5
C[C@@H]1CN([C@@H](C)CO)C(=O)c2cccc(NC(=O)Nc3cccc4ccccc34)c2O[C@@H]1CN(C)Cc1ccc(C(=O)Nc2ccccc2N)cc1	4.7	-23.9	/	/	/	/
CC[n+]1ccccc1/C=C1\Sc2ccc(C)cc2N1C	3.8	/	-30.4	-2.9	14.9	74.2*
C[C@H]1CN([C@@H](C)CO)C(=O)Cc2cc(NC(=O)CCCCCC(=O)Nc3ccccc3N)ccc2O[C@H]1CN(C)Cc1ccc(C(F)(F)F)cc1	6.6	0.5	/	1.2	/	1.1
O=C(c1cc(-c2ccc(Cl)c(Cl)c2)on1)N1CCOCC1	-4.7	-5.1	-7.1	3.0	2.1	-4.0
COCCN1C=C(C(=O)OC)C(c2ccc(Cl)cc2)C(C(=O)OC)=C1	-0.9	-7.2	+	/	16.6	-163.6
Cc1ccc(NC(=O)C2CCN(C(=O)c3cccs3)CC2)c(C)c1	-1.1	/	-3.2	0.2	7.4	34.1*
SMILES	ERp5 block	PGC1a acetyl inh	CaV13 ICDI inh	PglD DTNB	PDI turbidity	ERAP1 inh
CCCC#Cc1cnc2c(c1)C(=O)N([C@@H](C)CO)C[C@H](C)[C@@H](CN(C)C(=O)NC1CCCC1)O2	-3.8	11.8	/	-2.3	/	-1.8
CN1C(=O)c2cc(NC(=O)c3ccc(C(F)(F)F)cc3)ccc2OC[C@@H]2O[C@H](CC(=O)O)CC[C@@H]21	-1.3	-1.0	/	0.6	/	0.6
Cc1noc(C)c1NC(=O)N(C)C[C@H]1Oc2c(NC(=O)c3cnccn3)cccc2C(=O)N([C@@H](C)CO)C[C@@H]1C	-5.7	-8.8	/	0.5	/	-0.8
C[C@H]1CCCCO[C@H](CN(C)Cc2ccc(C(F)(F)F)cc2)[C@@H](C)CN([C@@H](C)CO)C(=O)c2cc(NS(=O)(=O)c3ccccc3)ccc2O1	-2.3	6.2	/	-2.7	/	-1.3
COc1cccc(S(=O)(=O)Nc2ccc3c(c2)[C@@H]2C[C@@H](CC(=O)N[C@@H](C)c4ccccc4)O[C@H](CO)[C@@H]2O3)c1	-4.6	-4.4	/	-2.0	/	/
CO[C@@H]1CN(C)C(=O)c2cc(NC(=O)c3ccccc3F)ccc2OC[C@@H](C)N(C(C)=O)C[C@H]1C	3.1	13.9	/	0.2	/	-0.3
CO[C@H]1CN(C)C(=O)c2cc(NC(=O)CC(F)(F)F)ccc2OC[C@@H](C)N(C(=O)C2CC2)C[C@H]1C	1.0	1.6	/	/	/	1.8
OC[C@H]1[C@@H](c2ccccc2)C2(CN(CC3CC3)C2)N1Cc1nccs1	2.2	-5.9	/	/	/	2.1
COCC(=O)N(C)C[C@H]1Oc2cc(C#CC(C)(C)O)ccc2S(=O)(=O)N([C@@H](C)CO)C[C@H]1C	68.2*	0.3	/	0.9	/	-0.7
CC(C)C#Cc1cnc2c(c1)C(=O)N([C@@H](C)CO)C[C@@H](C)[C@H](CN(C)C(=O)c1ccccc1F)O2	32.2*	3.2	/	1.1	/	0.7
C[C@H]1CN([C@@H](C)CO)S(=O)(=O)c2ccc(C#CCN(C)C)cc2O[C@H]1CN(C)C(=O)CC1CC1	-6.3	4.0	/	5.5	/	2.4
COCC#Cc1cnc2c(c1)C(=O)N([C@H](C)CO)C[C@@H](C)[C@H](CN(C)C(=O)NC1CCCC1)O2	59.3*	1.8	/	-3.2	/	0.2
O=c1c2ccccc2n(CC(O)CN2CCCCC2)c2ccccc12 (stereo not given)	5.8	7.9	+	0.5	9.4	21.1
CCc1ccccc1S(=O)(=O)Cc1ccc(C(=O)N2CCN(c3ccccc3OC)CC2)o1	1.8	-9.0	55.0*	2.2	1.5	/
CCC(=O)NCCNc1nc2cc(C)c(C)cc2cc1C#N	/	/	-5.2	-0.7	8.6	/
